The campaign covered roughly 5,600 compounds. About 4,100 (73%) were called active. Not shown: some 4% with an inconclusive outcome.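 The calls were made as follows: active = mean replicate inhibition above about 95% and at least 55% of replicates individually reaching it (limit read from the data); inconclusive = only one of the two criteria is met; inactive = neither criterion is met.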 The set was probably picked from earlier hits. Not all results are given here.
test: T. cruzi intracellular proliferation inhibitors, confirmation, cell-based, NIH3T3 host, beta-gal parasite, luminescence, cherry-pick (AID 651739); conditions: T. cruzi beta-gal in NIH3T3, GalScreen luminescence, 90 h; at 8.35 µM; stronger effect = higher value

inhibition, inactive:
O=C(NCC1CCCCC1)[C@H]1[C@H](CO)[C@H]2Cn3c(cccc3=O)[C@H]2N1C(=O)CC1CC1 43%
CC(C)(O)C#Cc1ccc([C@@H]2[C@H](CO)N3CCCCN(C(=O)c4cccc(F)c4)C[C@@H]23)cc1 76.7%
O=C(CN1CCOCC1)N1CCCCN2[C@@H](CO)[C@H](c3ccc(-c4ccccc4)cc3)[C@@H]2C1 81.6%
C[C@@H]1CN([C@H](C)CO)C(=O)c2cc(-c3cncnc3)cnc2O[C@H]1CN(C)C(=O)Nc1ccc2c(c1)OCO2 -15.5%
CN(C)CC#Cc1ccc([C@H]2[C@H]3CN(S(=O)(=O)c4ccccc4F)CCCCN3[C@H]2CO)cc1 83.2%
C[C@@H]1CN([C@H](C)CO)C(=O)c2cc(/C=C/c3ccccc3)cnc2O[C@@H]1CN(C)Cc1ccncc1 86.1%
C[C@H]1CN([C@@H](C)CO)C(=O)Cc2cc(NC(=O)Cc3cn(C)c4ccccc34)ccc2O[C@@H]1CN(C)Cc1ccccc1 77.4%
C[C@@H]1CN([C@H](C)CO)C(=O)c2cc(NC(=O)Nc3ccc(F)cc3)ccc2O[C@@H](C)CCCCO[C@@H]1CN(C)CC1CCCCC1 90.7%
C[C@H](O)C#Cc1ccc([C@H]2[C@H]3CN(S(=O)(=O)Cc4ccccc4)CCCCN3[C@H]2CO)cc1 72.1%
CCN(C[C@H]1[C@H](c2ccccc2)[C@H](CO)N1C(=O)C1CC1)C(=O)NC1CCCC1 -20.8%
O=C(NCc1ccccn1)[C@@H]1[C@@H](CO)[C@@H]2Cn3c(ccc(/C=C/c4ccccc4)c3=O)[C@H]1N2CC1CC1 66.3%
C[C@@H]1CN([C@H](C)CO)C(=O)c2cccc(NC(=O)c3cnccn3)c2O[C@@H]1CN(C)Cc1ccc(C(=O)Nc2ccccc2N)cc1 92.4%
O=C(c1ccc(F)cc1)N1CCCCN2[C@H](C1)[C@@H](c1ccc(C#CC3(O)CCCC3)cc1)[C@@H]2CO 45.9%
COc1ccc(S(=O)(=O)Nc2ccc3c(c2)C(=O)N([C@H](C)CO)C[C@@H](C)[C@@H](CN(C)CC2CCCCC2)OCCCC[C@@H](C)O3)cc1 91.5%
C[C@H](CO)N1C[C@H](C)[C@H](CN(C)S(=O)(=O)c2ccc(F)cc2)OCCCC[C@H](C)Oc2ccc(NS(=O)(=O)c3ccc(Cl)cc3)cc2C1=O 92.1%
N#Cc1cccc(-c2ccc([C@H]3[C@H](CO)N4CCCCN(C(=O)Nc5cccc(F)c5)C[C@@H]34)cc2)c1 94.2%
C[C@H](CO)N1C[C@H](C)[C@@H](CN(C)S(=O)(=O)c2ccc(F)cc2)Oc2cc(C3=CCCC3)ccc2S1(=O)=O 94.1%

inhibition, active:
CCS(=O)(=O)N1CCCCN2[C@@H](CO)[C@@H](c3ccc(-c4ccccc4)cc3)[C@@H]2C1 102%
CCCC#Cc1ccc([C@H]2[C@H](CO)N3CCCCN(C(=O)c4ccc5c(c4)OCO5)C[C@@H]23)cc1 104%
C[C@H]1CN([C@@H](C)CO)C(=O)c2cc(C#CC3CCCCC3)cnc2O[C@H]1CN(C)S(=O)(=O)c1ccccc1 108%
C[C@@H]1CN([C@H](C)CO)C(=O)c2cc(NS(=O)(=O)c3cccs3)ccc2O[C@@H](C)CCCCO[C@H]1CN(C)Cc1ccc(C(F)(F)F)cc1 101%
N#C[C@@H]1[C@@H](c2ccc(C#Cc3cccc(F)c3)cc2)[C@@H](CO)N1C(=O)C1CCC1 104%
CC(=O)N(C)C[C@H]1Oc2cc(C#CCN(C)C)ccc2S(=O)(=O)N([C@@H](C)CO)C[C@@H]1C 95.7%
OC[C@@H]1Nc2ccc(-c3cccc(F)c3)cc2[C@H]2[C@@H]1CCN2Cc1ccncc1 114%
C[C@H](CO)N1C[C@H](C)[C@H](CN(C)C(=O)Nc2ccc(C(F)(F)F)cc2)OCCCC[C@H](C)Oc2ccc(NC(=O)C3CCCCC3)cc2C1=O 109%
O=S(=O)(c1ccc(F)cc1)N1CCCCN2[C@H](C1)[C@H](c1ccc(C3=CCCCC3)cc1)[C@@H]2CO 106%
CC(C)CC#Cc1ccc2c(c1)O[C@H](CN(C)C(=O)C1CC1)[C@@H](C)CN([C@@H](C)CO)S2(=O)=O 111%
C[C@@H]1CN([C@H](C)CO)S(=O)(=O)c2ccc(C#CCC3CCCC3)cc2O[C@H]1CN(C)C(=O)CC1CC1 97.4%
Cc1ccccc1S(=O)(=O)N1CC[C@H]2[C@H](CO)Nc3ccc(-c4cccc(F)c4)cc3[C@H]21 105%
Cc1ccccc1-c1ccc([C@H]2[C@H]3CN(S(=O)(=O)c4ccc(F)cc4)CCCCN3[C@H]2CO)cc1 97.2%
C[C@@H]1CCCCO[C@@H](CN(C)S(=O)(=O)c2ccc(Cl)cc2)[C@H](C)CN([C@@H](C)CO)C(=O)c2cc(NC(=O)Cc3ccccc3)ccc2O1 108%
C[C@H]1CN([C@@H](C)CO)S(=O)(=O)c2ccc(C#Cc3cccc(F)c3)cc2O[C@@H]1CN(C)S(=O)(=O)c1cn(C)cn1 102%
C[C@H](CO)N1C[C@H](C)[C@@H](CN(C)C(=O)C2CCCCC2)Oc2cc(-c3ccccc3)ccc2S1(=O)=O 107%
C[C@H](CO)N1C[C@H](C)[C@@H](CN(C)Cc2ccc(C(F)(F)F)cc2)OCCCC[C@H](C)Oc2ccc(NC(=O)C3CCCCC3)cc2C1=O 98.1%
C[C@@H]1CN([C@H](C)CO)C(=O)c2cc(NC(=O)Nc3ccc(F)cc3)ccc2O[C@@H](C)CCCCO[C@H]1CN(C)Cc1ccc(Cl)c(Cl)c1 98.3%
C[C@@H]1CCCCO[C@H](CN(C)S(=O)(=O)c2cccs2)[C@H](C)CN([C@H](C)CO)C(=O)c2cc(NS(=O)(=O)c3ccc(F)cc3)ccc2O1 109%
C[C@H]1CN([C@@H](C)CO)S(=O)(=O)c2ccc(C3=CCCC3)cc2O[C@@H]1CN(C)Cc1ccccc1 96.5%
C[C@@H]1CN([C@@H](C)CO)C(=O)c2cc(C#CC3CCCCC3)cnc2O[C@H]1CN(C)S(=O)(=O)c1ccccc1 107%
Cc1cccc(-c2ccc([C@@H]3[C@@H](CO)N4CCCCN(S(=O)(=O)c5cccs5)C[C@H]34)cc2)c1 106%
O=S(=O)(c1ccccc1)N1CC[C@@H]2[C@@H](CO)Nc3ccc(-c4ccccc4F)cc3[C@@H]21 103%
C[C@@H]1CN([C@H](C)CO)C(=O)Cc2cc(NC(=O)c3ccncc3)ccc2O[C@H]1CN(C)Cc1ccc(-c2ccccc2)cc1 109%
C[C@H]1CCCCO[C@H](CN(C)Cc2ccccc2)[C@@H](C)CN([C@@H](C)CO)C(=O)c2cc(NC(=O)c3ccccc3)ccc2O1 113%
C[C@H](CO)N1C[C@H](C)[C@@H](CN(C)Cc2ccc(C(=O)Nc3ccccc3N)cc2)Oc2c(NC(=O)c3ccc(-c4nccs4)cc3)cccc2C1=O 99.3%
C[C@@H]1CCCCO[C@@H](CN(C)Cc2ccc3c(c2)OCO3)[C@@H](C)CN([C@@H](C)CO)C(=O)c2cc(NC(=O)Nc3ccccc3)ccc2O1 110%
Cc1ccc(S(=O)(=O)N(C)C[C@@H]2Oc3c(NC(=O)c4nc5ccccc5s4)cccc3C(=O)N([C@H](C)CO)C[C@@H]2C)cc1 95.2%
O=C(c1cnccn1)N1CC[C@@H]2[C@H](CO)Nc3ccc(-c4cccc(F)c4)cc3[C@@H]21 109%
C[C@@H]1CCCCO[C@H](CN(C)Cc2ccc(Cl)c(Cl)c2)[C@H](C)CN([C@@H](C)CO)C(=O)c2cc(NC(=O)C3CCCCC3)ccc2O1 97.4%
C[C@@H]1CN([C@@H](C)CO)S(=O)(=O)c2ccc(C#Cc3ccccc3)cc2O[C@@H]1CN(C)C(=O)Nc1ccccc1 103%
CC(C)CC#Cc1ccc2c(c1)O[C@H](CN(C)Cc1ccccc1F)[C@@H](C)CN([C@@H](C)CO)S2(=O)=O 96.7%
C[C@H](CO)N1C[C@H](C)[C@@H](CN(C)S(=O)(=O)c2ccccc2)Oc2ncc(C#Cc3ccccc3F)cc2C1=O 111%
O=S(=O)(c1ccccc1)N1CC[C@@H]2[C@H]1c1cc(C#Cc3cccc(F)c3)ccc1N[C@@H]2CO 97.6%
C[C@H]1CCCCO[C@H](CN(C)Cc2ccc(C(F)(F)F)cc2)[C@@H](C)CN([C@@H](C)CO)C(=O)c2cc(NC(=O)C3CCCCC3)ccc2O1 100%
C[C@@H]1CN([C@@H](C)CO)S(=O)(=O)c2ccc(-c3ccncc3)cc2O[C@@H]1CN(C)C(=O)Nc1ccc(F)cc1 100%
COc1cccc(S(=O)(=O)N2CCCCN3[C@H](CO)[C@H](c4ccc(-c5ccncc5)cc4)[C@H]3C2)c1 110%
COc1ccc(-c2ccc([C@H]3[C@H]4CN(C(=O)c5ccc6c(c5)OCO6)CCCCN4[C@H]3CO)cc2)cc1 106%
CNC[C@@H]1Oc2cc(C#CCC3CCCC3)ccc2S(=O)(=O)N([C@H](C)CO)C[C@H]1C 95%
Cc1noc(C)c1S(=O)(=O)Nc1ccc2c(c1)C(=O)N([C@@H](C)CO)C[C@H](C)[C@@H](CN(C)C(=O)Nc1cccc3ccccc13)OCCCC[C@H](C)O2 99.4%
C[C@H]1CCCCO[C@H](CN(C)Cc2ccccc2)[C@@H](C)CN([C@@H](C)CO)C(=O)c2cc(NC(=O)NC3CCCCC3)ccc2O1 111%
O=C(Nc1ccc(-c2ccccc2)cc1)[C@H]1[C@H](CO)[C@H]2Cn3c(cccc3=O)[C@H]2N1CC1CC1 101%
COc1cccc(S(=O)(=O)N2CCCCN3[C@H](C2)[C@H](c2ccc(C#CC(C)C)cc2)[C@@H]3CO)c1 102%
C[C@@H]1CN([C@@H](C)CO)C(=O)c2cc(NC(=O)Nc3cccc4ccccc34)ccc2O[C@H]1CN(C)Cc1ccc(Cl)c(Cl)c1 97.9%
Cc1ccc(-c2ccc([C@H]3[C@H](CO)N4CCCCN(Cc5cncnc5)C[C@@H]34)cc2)cc1 102%
C[C@@H]1CN([C@@H](C)CO)C(=O)c2cc(NC(=O)Cc3ccccc3)ccc2O[C@@H]1CN(C)Cc1ccc(Oc2ccccc2)cc1 99.9%

Reference: PubChem BioAssay AID651739 (Broad Institute, 2012)
